This note sets out measurements from PubChem BioAssay AID449762 (Southern Research Specialized Biocontainment Screening …, 2010).

Screen size: about 330,000 compounds; about 1,900 (0.58%) were called active. Roughly 4% stayed inconclusive and do not appear here. Only a sample is shown. Potency and affinity values are given separately. Values without a mark were called inactive. Rule as the data show it: inconclusive = inhibition above about 70% without an active follow-up result; inactive = below that.

The assay can be described thus: M. tuberculosis growth inhibition, HTS (AID 449762).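 Also: bacterial growth assessed after seven days of incubation.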 As to conditions: M. tuberculosis H37Rv growth inhibition, 7H9 media; at 25 µM; stronger effect = higher value.
For the compound `CC(OC(=O)c1nn(C(C)C)c(=O)c2ccccc12)C(=O)Nc1ncc(Cl)cc1Cl` (stereo not drawn), the inhibition was -5.66%. To `Cc1cc(=O)oc2cc(OC(C)C(=O)N3CCCc4ccccc43)ccc12` (stereo not drawn) belongs -5.32%; to `CC(NCC1COc2ccccc2O1)C1COc2ccccc2O1` (stereo not drawn), -4.91%. Turning to `CC1CN(c2ccc(Cl)nn2)CC(C)O1` (stereo not drawn), the inhibition was 7.67%. As to `COc1ccc(C(CCN(Cc2ccc(OC)c(OC)c2)C(C)=O)c2ccccc2)cc1` (stereo not drawn), the inhibition was -0.43%.

In the case of `COc1ccc(C(CCN(Cc2ccc(OC)c(OC)c2)C(C)=O)C(C)C)cc1` (stereo not drawn), the inhibition was 2.76%.

On to `CCC1CN(C(=O)N2CCC(C(=O)Nc3ccccc3OC)CC2)c2ccccc2O1` (stereo not drawn), for which the inhibition was 10.6%.

Consider `O=S(=O)(c1ccc2ccccc2c1)N1CCN(S(=O)(=O)N2CCCCC2)CC1`, for which the inhibition was 0.71%. Under `COc1ccc(C2=NOC(C(=O)N3CCN(C(=O)c4ccco4)CC3)C2)cc1OC` (stereo not drawn) stands 2.5%; under `O=C(c1ccco1)N1CCN(C(=O)C2CC(c3ccc(F)cc3)=NO2)CC1` (stereo not drawn), 10.6%; under `Cn1c(CSc2nc3ccccc3s2)nnc1SCC(=O)NCCN1CCOCC1`, 1.49%. For the compound `CCCCn1nc(C(=O)Oc2ccc3c(C)cc(=O)oc3c2)c2ccccc2c1=O`, the inhibition is 64.9%. With `CCn1c(SCC(=O)NC2CCCCC2)nc2ccccc2c1=O`, the inhibition is -17.1%. As to `CCOC(=O)CSc1nc2ccccc2c(=O)n1CC`, the inhibition was -0.95%.

Regarding `O=C(Nc1ccn([C@H]2CC[C@@H](CO)O2)c(=O)n1)c1ccccc1`, the inhibition is -7.83%. Under `O=C(COC(=O)/C=C/c1cccc(Br)c1)NC1CCCCC1` stands 1.15%; under `CCC(C(=O)n1cccc1C#N)c1ccccc1C` (stereo not drawn), -5.42%; under `CCOC(=O)c1nn(-c2ccc(Cl)cc2)cc1O`, 47.5%. Under `CCOC(=O)c1nn(-c2ccc(C)cc2)cc1O` stands 25.8%. With `O=C(Oc1ccc(Br)cc1C(=O)/C=C/c1ccccc1F)c1ccco1`, the inhibition was 0.45%. Regarding `O=C(/C=C/Nc1ccc(Br)cc1F)c1ccco1`, the inhibition was 4.98%. Turning to `CS(=O)(=O)c1ccc(C(=O)OCC(=O)N2CCCc3ccccc32)cc1`, the inhibition was -0.56%.

As for `CCNS(=O)(=O)c1ccc(C(=O)OCC(=O)N2CCCc3ccccc32)cc1`, the inhibition was 5.95%.

`O=C1C=C(NCc2ccco2)C2(CCCCC2)O1`: the inhibition is -1.04%. On to `CCNc1nc(NC(C)C)nc(ON=C(C)C)n1`, for which the inhibition is -5.67%. On to `Cc1cc(C(=O)N=Nc2c(O)n(C)c3ccccc23)c(C)o1`, for which the inhibition was 5.51%. Regarding `COc1ccc(C(C)=O)cc1COC(=O)c1cc(C)nc2ccccc12`, the inhibition is 11.9%. `COc1ccc(C(C)=O)cc1COC(=O)c1cc2ccccc2cc1O`: the inhibition is -1.43%.

The inhibition is the drop in the measured response relative to a control, in per cent.
